This note sets out measurements from PubChem BioAssay AID1508602 (The Scripps Research Institute Molecular Screening Center, 2020).

The structures appear in SMILES notation. Out of some 650,000 compounds screened, about 6,800 (1%) were called active. This excerpt belongs to a sample that is enriched for actives. Values without a mark were called inactive. Rule as the data show it: active = activation above about 4.9%; inactive = the rest.

G-protein coupled receptor 151 (Homo sapiens), sequence (Q8TDV0 whole entry, looked up): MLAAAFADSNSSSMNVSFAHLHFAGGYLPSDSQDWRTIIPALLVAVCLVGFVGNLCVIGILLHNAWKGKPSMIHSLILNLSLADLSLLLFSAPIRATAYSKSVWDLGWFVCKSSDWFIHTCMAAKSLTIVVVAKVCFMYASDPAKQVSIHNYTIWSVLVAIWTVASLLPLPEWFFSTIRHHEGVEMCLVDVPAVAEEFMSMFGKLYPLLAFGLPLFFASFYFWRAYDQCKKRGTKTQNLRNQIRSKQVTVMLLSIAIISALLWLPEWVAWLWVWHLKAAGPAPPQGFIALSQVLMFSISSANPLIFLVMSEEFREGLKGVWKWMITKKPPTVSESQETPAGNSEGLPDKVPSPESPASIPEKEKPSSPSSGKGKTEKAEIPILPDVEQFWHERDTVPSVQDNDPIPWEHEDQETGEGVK

The assay has as its target G-protein coupled receptor 151 (Homo sapiens) (UniProt Q8TDV0). As to the kind of experiment: activators of human GPR151, primary screen, cell-based, PathHunter beta-arrestin, luminescence (AID 1508602).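 Also: 0% = median of compound wells and 100% = cells with positive control.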 The note with it: PathHunter beta-arrestin GPR151 cells, at 11.2 µM, stronger effect = higher value.
`COC(=O)c1oc2ccc(Br)cc2c1NC(C)=O`: the activation was 6.57% (active).
The same measure for `O=C(NCCc1ccc(O)cc1)c1cccc(Nc2ccncn2)n1`: -1.69%; for `CCN(CC)C(=O)Cn1cnc2sc(C(=O)NCc3ccc(Cl)cc3)c(C)c2c1=O`: 0.437%.
`C=CCNC(=O)C(=O)NCC1OCCCN1S(=O)(=O)c1ccccc1` (configuration not stated): the activation was 5.93% (active).
The same measure for `CC(Nc1n[nH]c(=O)[nH]c1=O)C(=O)N/N=C/c1cccnc1` (configuration not stated): -0.752%.
For `Cc1ccc(N2C(=O)C3ON(c4ccc(Cl)cc4)C(c4ccco4)C3C2=O)cc1` (configuration not stated), the activation is -1.12%.
The same measure for `Cc1ccc(NC(=O)CSc2nnc(-c3ccc(N)cc3)n2C)cc1Cl`: 5.78% (active).
With `CCc1c(C(=O)N2CCN(c3cccc(Cl)c3)CC2)[nH]c(C)c1C(C)=O`, the activation was 4.26%.
With `Cc1c(C)c2ccc(O)c(I)c2oc1=O`, the activation was 0.449%.
With `O=C(Nc1ccc(F)c(F)c1)c1ccc(N2CC3CC(C2)c2cccc(=O)n2C3)c(NC(=O)c2ccc(Br)o2)c1` (configuration not stated), the activation was 2.62%.
As to `CC(C)NC(=O)/C=C/c1ccccc1Cl`, the activation was 5.07% (active).
In the case of `COc1ccc(OC)c(CNC(=O)c2cc3c(C)nc4ccccc4c3o2)c1` it was 0.296%; in that of `CCCNC(=O)c1ccc(Cl)cc1[N+](=O)[O-]`, 1.13%.
Turning to `COc1ccccc1NC(=O)Nc1ccnn1C1CCN(C(=O)CCc2ccccc2)CC1`, the activation was 0.323%.
Consider `CCC(=O)Nc1ccc(C(=O)c2ccccc2)cc1NC(=O)CC`, for which the activation was 0.269%.
As to `Cc1ccc2nc3c(cc(C(=O)NC4CCCCC4)c(=N)n3C(C)C)c(=O)n2c1`, the activation was 0.735%.
The same measure for `CN(Cc1ccno1)C(=O)CC1C(=O)NCCN1Cc1ccoc1` (configuration not stated): 1.36%.
In the case of `CCc1ccc(S(=O)(=O)N2CCCC(C(=O)c3ccc(OC)c(OC)c3)C2)s1` (configuration not stated) it was 0.139%.
For `COc1cc(OC)c(OC)cc1/C=N/N=C1\NC(=O)C(CC(=O)O)S1` (configuration not stated), the activation was 0.825%.
`COc1ccc(C(=O)N/N=C/c2ccc(O)c3ncccc23)cc1`: the activation is -2.28%.
The same measure for `CCSc1nnc(NC(=O)CSc2nc3ccccc3[nH]2)s1`: 0.0173%; for `CCSc1nnc(CC(N)=O)c2ccccc12`: -0.522%.
The same measure for `CCCCN(C)Cc1cc(Br)ccc1OC`: 0.319%; for `CC(=O)Oc1cc2c(C(=O)NCCN3CCOCC3)c(C)oc2c2ccccc12`: 7.59% (active); for `COc1ccc(-c2cnn3ccc(Nc4ccc(O)cc4)nc23)c(OC)c1`: -0.387%.
In the case of `NC(=O)CN(c1ccccc1)S(=O)(=O)c1ccccc1[N+](=O)[O-]` it was 0.204%; in that of `COc1cc(Nc2ccc(-n3cc(CC(=O)NCCCN4CCCC4=O)c4ccccc43)nn2)cc(OC)c1OC`, -1.03%.
On to `Cc1cncc2cccc(N3CCN(C(=O)C(N)c4ccc(Br)cc4)CC3)c12` (configuration not stated), for which the activation is 1.97%.
In the case of `Cc1ccccc1Cn1cc(SCC(=O)N2CCCC2)c2ccccc21` it was -1.67%; in that of `C=CCn1cnc2sc(C)c(-c3ccc(Cl)cc3)c2c1=O`, 1.23%.
The same measure for `Cc1ccc(NC(=O)CCNS(=O)(=O)c2ccc3c(c2)c(=O)n(C)c(=O)n3C)nc1`: -0.3%; for `O=C(Nc1ccccc1)NC1(C(=O)Nc2ccc(F)cc2F)CCCCC1`: 0.408%.
The same measure for `Cc1cc(Nc2ccc(F)cc2)n2cnnc2n1`: 9.65% (active); for `O=C1CN(CC(=O)Nc2c(Cl)cc(Cl)cc2Cl)CCN1`: 0.357%; for `NCCCC[C@@H]1NC(=O)[C@H]2CN(C(=O)OCc3ccccc3)CCN2C1=O`: -0.551%.
With `O=C1CCCN1CCn1cnc2c(NCc3nc4ccccc4[nH]3)nc(N3CCc4ccccc4C3)nc21`, the activation was -1.26%.
The same measure for `CCOc1c(Cl)cc(CNCc2ccccc2)cc1OC`: 5.18% (active); for `COc1ccc(CCNc2cc(C)nc3ncnn23)cc1`: -0.69%; for `CC1=C(C(=O)N2CCOCC2)C(c2ccc(Cl)cc2)C2=C(CC(C)(C)CC2=O)N1` (configuration not stated): 0.141%.
The same measure for `COc1ccc(-c2nnc(SCCC#N)o2)cc1`: 10.1% (active).
For `COCCNCCOc1ccc(C(C)(C)C)cc1`, the activation is 8.42% (active).
The same measure for `CCOc1ccc(/C=C2N=C(/C=C\c3cccc([N+](=O)[O-])c3)OC/2=O)cc1`: -1.22%; for `CNC(=O)c1c(NC(=O)c2ccccc2F)sc2c1CCC(C(C)(C)C)C2` (configuration not stated): 2.94%.
In the case of `CCCc1cc2c(=O)c(-c3ccc4c(c3)OCO4)coc2cc1O` it was 0.792%.
The same measure for `NC(=O)c1c(NC(=O)c2ccccc2F)sc2c1CCCCCC2`: 1.12%; for `CC1CCN(C(=O)C2CCCN2c2nnc(N3CCCC3=O)s2)CC1` (configuration not stated): 0.834%.
On to `O=C(Cn1c(=O)n(Cc2cccs2)c(=O)c2cccnc21)Nc1ccc(F)cc1`, for which the activation is 5.75% (active).
On to `O=C(CCCOc1ccc(Cl)cc1)NCc1ccco1`, for which the activation was -1.43%.
Regarding `Cc1cc(C)c2c(=O)[nH]c(SCC(=O)c3ccc(F)cc3)nc2n1`, the activation is 3.2%.
Turning to `Cc1nc2nc(SCc3ccc([N+](=O)[O-])cc3)nn2c(C)c1Cc1c(F)cccc1Cl`, the activation was 5.69% (active).
Turning to `COc1ccc(C2=NN(C(=O)CSc3nnc(CNC(=O)c4ccc(S(=O)(=O)N(C)C)cc4)n3C)C(c3ccc(C)cc3)C2)cc1` (configuration not stated), the activation is 1.11%.
As to `CCOCCc1nnc(NC(=O)CC(C)(C)C)s1`, the activation is -0.508%.
The same measure for `O=C1N[C@@H](Cc2ccc(Cl)cc2)C(=O)N2C[C@@H](NCc3nc(-c4ccc(F)cc4)cs3)C[C@@H]12`: -2.22%; for `FC(F)(F)c1ccc(Nc2nc(NC3CC3)c3ncn(C4CCCCC4)c3n2)cc1`: 0.642%.
The same measure for `CC(=O)NCc1nnc2n1CCN(Cc1ccc(-c3ccccc3)cc1)CC2`: -0.371%; for `CCOc1cc2c(cc1OCC)C(c1ccc3ccccc3c1)NCC2` (configuration not stated): 5.53% (active).
The same measure for `c1ccc(Nc2cc(NCc3ccc4c(c3)OCO4)ncn2)cc1`: -0.773%.
